The whole screen tested about 53,000 sequences, of which about 3,700 (7%) were called active. This is one part of a sample in which actives are shown more often than they occur. Unmarked numbers belong to inactive results.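 Rule for the calls: active = gene knockdowns whose robust z-score for IL-1 alpha signal is at least 2 or at most -2, so actives lie on both sides; inactive = the rest.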
assay: Components of the Cytosolic LPS Sensing Pathway: Gene Identification via Genome-wide siRNA Screen; conditions: RAW264.7 macrophages, IL-1a HTRF, actives lie on both sides, screened at 100 nM (by protocol), cells primed 5 h with Pam3CSK4 first;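 note: robust z of the log signal after scaling to non-targeting control siRNA wells of the plate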
In short: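 Using IL-1a HTRF as read-out, the screen measured release from RAW264.7 cells after 48h siRNA knockdown (100 nM), 5 h Pam3CSK4 priming and 24 h cytosolic LipidA. Values were expressed relative to negative-control wells as robust z-scores.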

Sequence	z-score
GGUAUUCUUGGAAGGAGGGTT against Prss22	0.153
GGCUUCUAAGCAUACUCAGTT against Iqsec1	-0.257
GCCUCUGAUGUAAACAGGATT against Nr2c2ap	0.883
GGAAGAUUUCUUCAAACGCTT against Lhx4	-0.167
GGUGGAAUGAGGAAACAACTT against Cck	-0.945
GGCAGAAAGACAUUUUCUUTT against Ift80	-2.53 (active)
UGGCCACGACCCUGAACUUTT against Ghrhr	0.56
CGAUUUAAAGUAGUAGUGGTT against Dusp28	-1.13
CCUAAUUUGAUCCUUCGAATT against Zfp672	-0.947
GGAUGUGAUUGAUAUUGAATT against Cul7	1.63
CGAGCACUAUUUUGGAUUATT against Usp12	0.0102
GGACGUGUACAUUGUCAAGTT against Unc5a	2.07 (active)
GCGAAGCGAAUCCUUUUUCTT against Fosl2	0.0982
GCGACUAGUAGUGCAUGAATT against Wdr13	-0.434
CCCUAUCUUCAGGCCAUUGTT against Gm10283	-1.97
GGUUAAUAUUAGCAUCGUCTT against Zdhhc23	0.908
CCCGGUAUUAAAUUUAAUGTT against Aox4	0.807
GGUUUUCUAGUUUGAGUUUTT against Atp1b2	1.29
GCACAAGCGAAGAAGUUUGTT against Ube2i	-0.0933
CCAAGUGACUUUAAGGAUGTT against Pcolce	0.759
CGCUCGUUACCUAAAGCAGTT against Nwd1	-2.78 (active)
GGACUUACUGACAAGAAACTT against Pcdhgb8	-0.52

Sequence	z-score
GCUUAUGAUUCCAAGGCAGTT against Serpina6	0.9
CGAAACUCCCAUUGUUAAUTT against Zfp521	1.29
GGAUAGCUCUAUUAUCUCUTT against Serpinb3a	1.24
CCAAGUUAGUGGAUGAAUGTT against Ugt2b35	-0.555
CGAGGAUGCUUUUUAAAAATT against Inip	-0.0653
UGCCCAAGACUCAGAAGUCTT against Igf1	0.0658
GGGCUAUGCCUACUACACUTT against Fn3k	0.976
GCUACGCAAUAAGACCACATT against Lamc3	2.25 (active)
GGUUCUUAACCUCAGCAGUTT against Omg	-0.541
GGAAGACCAAUAGUACUGCTT against Il1rn	-0.0282
CCUGAUGUUAUUCCUUUUATT against Klhl20	-0.524
GGUCAUGAUCAAGACACAUTT against Tmem63c	0.371
GCAAUAGCAUACCUACCAUTT against Desi2	-0.228
GGCUUUGGACUGUAUGACCTT against Ccdc159	-0.923
CCAACAAAAGCCUAUUCGGTT against Hsh2d	-0.169
GCGGUUCCAAGAUUGUUGUTT against Armc8	0.109
GGACCAAGUGGAGAAAGAATT against Nkx6-1	-0.622
GCUCUACCUUCGCUGGAAATT against Slc7a6	2.17 (active)
GAUCUAUCACCGGUACUGCTT against Gys1	0.154
CGUGAGCACAAAAAUAUUGTT against Fchsd2	-0.251
AUGCAAGAGGAACGUAUCATT against Olfr1181	-0.572
GGACAAAACCAUCUCCUUCTT against Olfr17	0.324

Sequence	z-score
GCGAUAUUUCAAGAGAAGCTT against Evc2	-0.372
GGGAAUAGUUUAUAUGGACTT against Ccl20	0.315
GGAAUUUGUGGAAACAGGATT against Tnfaip3	-0.441
GGUCUUUAGAAUUAGGCUCTT against Pml	0.188
GCACGUCAGAAUCUCCAGATT against Pln	-0.669
GGGCCCAGGCUAAAAUAAATT against Cfap100	0.367
GGCCUACCCAAUUCUUAACTT against Ces1g	-0.0881
GCGGAUUGUCUUCCUAGACTT against Smg9	-1.14
GCAUCAUCACCACCAUCACTT against Pou3f3	-0.598
GGGUUUGGUCGUAAACAGCTT against Limd2	-1.06
CCAUAUAACUGCCAAUAAUTT against Ankrd7	-2.02 (active)
GGAAAUGACAAGUAUGAAGTT against Gria4	-1.33
GGAUAAUGCUCCAUCAUAGTT against Nab1	-0.419
CGAAACACUCAAGGUUGUATT against Creb3l2	-0.314
GGCCUUCAUUGAGAUGAACTT against Ptbp1	-1.17
GGUUCAUGUCAUCUUUAACTT against Calr	-1.21
GGAGGAGACUCAGCAGAUUTT against Gzmn	2.29 (active)
GGAAAGCACAUCCUCUUUGTT against Gpx6	1.02
GGUCGAAAGAAUAAUUUGUTT against Cct6a	-0.628
GCCCAUUAAUGGGAUAUAATT against Ccdc134	0.148
GGCCUUGUAUGAAUUAUUUTT against Sqle	2.18 (active)
GGUACUACAAGAGAAAAGATT against Hdhd2	-0.958

Sequence	z-score
GGCGACAUAUUUUUCAAACTT against Fmn1	-0.506
CCCUAUACAGCGUACCCAATT against Eya2	-0.754
CGUAGCUAUUCUGGUUGUCTT against H2-Q6	-0.616
GCUGAAAUCCAGGAUAGAGTT against Zw10	-2.03 (active)
GGAACCUACUUGUUACCUUTT against Nlrp5	0.731
CCACUUUCAACCUGACCGUTT against Pcdhac2	0.345
GGCAAUGAGACAAUUGUCATT against Cpe	-0.638
GGCUAUCUGAUUUUUGUUGTT against Nlrp3	-0.0259
GGCAAGGCUACUACUUGCATT against Fgf14	-0.117
GGGCAGCAAAGAAUUAACUTT against Ptpmt1	-0.619
CCCUAACAAACCCUAUUAUTT against Kdm6b	-1.49
GGCUUCAAACACUUCCUUGTT against Sh2d4b	0.818
GGGAAAGUCGAGCUUUUUCTT against Ifi44l	0.0658
GCCCGGAGAAUAUUAACUATT against Mllt11	2.21 (active)
GGUGUUAUCUGCAUCAUCATT against Cyp4f15	-1.42
GCCAAGCAUUAAGUGAUAATT against Setmar	2.7 (active)
GCAAUGUGCACGAUGAUGATT against Pik3cg	-0.79
CGGGAUAGACUAUAAGACUTT against Rab40c	0.612
CCCGAAUCUCAGCGUAGAATT against Gm5617	-0.853
GGCUUUCAAGAUUCAGUGATT against Gsta1	0.103
AGAAGAUACCGAUCAAGCGTT against Nsmce3	0.049
CCCAUCAAAAGAAUCCACATT against Snrnp70	-2.51 (active)

Sequence	z-score
GGCUCUAAGCUAAAUAAAGTT against Kbtbd4	-0.249
GGCCUUUCAUGAAAGCUCATT against Ublcp1	-3.07 (active)
GGACUUCAUCAACAACAUCTT against Nsmce1	0.459
GGAAAACAAGGAACAUGCGTT against Scgb1b2	0.138
CCAGAUUAUGACAAAGCGUTT against Glyat	-0.0538
GGCUGUAAUGACGAAUACATT against Naa25	0.764
GGCCAGUUCUAUGUCAUGATT against Usf2	-2.05 (active)
GGGAAGGCUGAAUGACUGCTT against Vamp5	0.257
GCCAAGUGCUACAACAUCCTT against Ifitm5	-0.64
GGAAGACAAUGGUGUGAAATT against Pgm3	-0.74
GGUUAUUUCCCUGUUUUCATT against Olfr532	1.5
GCUAACAGUAUCCUUAUUUTT against Vmn1r53	-0.436
GGGAAGGCACACCAUAGAATT against Zfp369	1.11
GGUGUACCAAGUGUUUUCATT against Faf2	3.08 (active)
CCACAGUACGCUGAAAUCCTT against Morf4l1	-2.27 (active)
GGAUUUUCGAUUCUCUUACTT against Glg1	2.25 (active)
GGUCUGCUGUUGAUCGUUCTT against Sct	1.72
GCAGGUUGCUAUGCAUAUGTT against 9930038B18Rik	0.722
GGUGAAAACAAUGACUUUGTT against Zbtb44	0.256
GGAACACCAUCAAUAAACUTT against Tjap1	-2.09 (active)

From PubChem BioAssay AID1508600 (Functional Genomics Laboratory (NCATS/FGL), 2020)
